# The entries come from a sample that favours hits as a whole.
# CD40 NFkB inh: inhibitors of CD40-induced NF-kB signaling, primary screen, BL2 cells, luciferase reporter, single point. 83,000 tested, 0.94% active. AID 1053188, 2014. CD40L-induced, 4 h. inhibition, % at 10 µM;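 active means mean inhibition of at least 50% with a set share of replicates also reaching that level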;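 further: 0% = neutral control wells and 100% = IKK inhibitor VII at 50 µM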
# Active calls of the source: *; ! = repeats disagree; [ ] = another dose, or the depositor's remark.
SMILES,CD40 NFkB inh
O=C(C1CCOCC1)N1CC(=O)N2[C@@H](CO)[C@H](c3ccc(C#CCc4ccccc4)cc3)[C@@H]2C1,4[25 µM]
COc1ccc(-c2ccc(C3[C@H]4CNC[C@@H]3N4S(=O)(=O)c3cccc(OC)c3)cc2)cc1 (some centres undefined),1
COc1cccc(-c2ccc3n(c2=O)C[C@@H]2[C@@H](CO)[C@H](C(=O)NC4CCCC4)[C@H]3N2C)c1,0
C(=Cc1cnc2ccccc2n1)c1ccc2c(c1)OCO2,98*
Cc1cc(C)nc(NC(N)=NCCc2c[nH]c3ccccc23)n1,66*
CC(=O)OC1CCC2(C)C(CCC3C4CC=C(C(C)=O)C4(C)OC(=O)CC32)C1 (centres undefined),98*
O=C(C[C@@H]1CC[C@@H](NC(=O)c2ccc(F)cc2)[C@@H](CO)O1)NCCc1ccccc1,-1[25 µM]
CC(=O)NC[C@H]1[C@@H](c2ccc(-c3cccc(F)c3)cc2)[C@@H](CO)N1C(=O)C1CC1,14[25 µM]
O=C(C1CCCC1)N1CC(=O)N2[C@@H](CO)[C@@H](c3ccc(C#CCc4ccccc4)cc3)[C@@H]2C1,55*
CC(C)NC(=O)Nc1ccc2c(c1)C(=O)N(C)C[C@@H](C)[C@H](CN(C)S(C)(=O)=O)O2,2
CCOC(=O)c1c(SCCN2CCCCC2)n(-c2ccccc2)c(=S)n(-c2ccccc2)c1=O,95*
O=C(NCCCn1ccnc1)c1ccc2nccnc2c1,13
COc1ccc2c3c(n(C)c2c1)[C@@H](CO)N(C(C)=O)CC31CCN(C(=O)Nc2ccccc2F)CC1,3[25 µM]
COc1ccccc1-c1cn(CC[C@H]2CC[C@H](NC(=O)C3CCCC3)[C@@H](CO)O2)nn1,-8
C[C@@H]1CN([C@H](C)CO)C(=O)c2ccccc2-c2ccccc2CO[C@@H]1CN(C)C(=O)C1CC1,-14
CN(C)CCCCOc1ccc(F)cc1,10
C[C@H](NC(=O)N(C)C[C@@H]1OCc2ccccc2-c2c(n(C)c3ccccc23)C(=O)N([C@H](C)CO)C[C@H]1C)c1ccccc1,11
CCC1=C(CC2NCCc3ccccc32)CC2c3cc(OC)c(OC)cc3CCN2C1 (centres undefined),55*
COc1ccc(C(=O)NCC(=O)NCCc2c[nH]c3ccccc23)cc1OC,17
O=C(Nc1ccccc1)N1CC(=O)N2[C@H](CO)[C@@H](c3ccc(C#CC4CCCC4)cc3)[C@@H]2C1,10
C[C@H](CO)N1C[C@H](C)[C@@H](CN(C)Cc2ccc(C(=O)Nc3ccccc3N)cc2)Oc2ccc(NC(=O)Cn3cnnn3)cc2C1=O,-2[25 µM]
CCSc1ccc(-c2cc(NC=O)c3ncc(-c4cccc(C(=O)N(C)C)c4)n3c2)cc1,51*
C[C@@H]1CN(C)C(=O)c2cc(N)ccc2O[C@H]1CN(C)C(=O)OC(C)(C)C,0
CNC[C@@H]1Oc2c(cccc2N(C)C)C(=O)N(C)C[C@@H]1C,-1
O=C1c2cccnc2C(=O)N1C1CCCCC1,8
SMILES,CD40 NFkB inh
Cc1nc(NCc2ccco2)c2c(C)c(C)sc2n1,49*
Cc1ccc(C)c(C(=O)NCCN(C)C)c1,7
C[C@H]1CN([C@@H](C)CO)C(=O)CCCn2cc(nn2)CO[C@@H]1CN(C)Cc1ccncc1,-3
CN1CCN(c2ccc(NC(=O)N3CCc4ccccc43)cc2)CC1,73*
C[C@@H]1CN([C@@H](C)CO)C(=O)c2c(c3ccccc3n2C)-c2ccccc2CO[C@H]1CN(C)Cc1ccccc1,49*
N=C(N)c1ccc(OCCCCCOc2ccc(C(=N)N)cc2)cc1,62*
CCOC(=O)Cn1cnc2sc3c(c2c1=O)CCC3,56*
CNC[C@H]1Oc2ccc(N(C)C)cc2CC(=O)N(C)C[C@@H]1C,-9
C[C@H](CO)N1C[C@H](C)[C@@H](CN(C)Cc2ccc(Oc3ccccc3)cc2)OCc2ccccc2-c2ccccc2C1=O,69*[25 µM]
CN(C)C(=O)c1cc(-c2ccccc2)no1,-48
C[C@H](CO)N1C[C@H](C)[C@@H](CN(C)Cc2ccc(Cl)c(Cl)c2)OCc2ccccc2-c2c(n(C)c3ccccc23)C1=O,31[25 µM]
O=C(Cc1ccccn1)N1CC2(C1)[C@H](c1ccccc1)[C@@H](CO)N2C(=O)c1ccncc1,0[25 µM]
C/C=C/c1ccc(C2[C@@H]3CN(S(=O)(=O)c4cccc(OC)c4)C[C@H]2N3)cc1 (some centres undefined),6[25 µM]
c1ccc(CN=C2NN=C(c3cc4ccccc4o3)CS2)cc1,-12
COc1cccc(C#Cc2ccc([C@@H]3[C@@H](C#N)N(C(=O)c4ccccn4)[C@@H]3CO)cc2)c1,1[25 µM]
CCCNC(=O)Nc1ccc2c(c1)C(=O)N(C)C[C@H](OC)[C@H](C)CN(C(=O)C1CCC1)[C@@H](C)CO2,3
O=C(C1CCCC1)N1CC(=O)N2[C@H](CO)[C@@H](c3ccc(C#Cc4cccc(F)c4)cc3)[C@H]2C1,7
O=C(Nc1ccc2c(c1)[C@H]1C[C@H](CC(=O)N3CCOCC3)O[C@@H](CO)[C@H]1O2)Nc1ccccc1F,0[25 µM]
Cn1cnc([N+](=O)[O-])c1Cl,12
CCCC(=O)Nc1ccc2c(c1)C(=O)N(C)C[C@@H](OC)[C@H](C)CN(Cc1cc(-c3ccccc3)on1)[C@H](C)CO2,-7[25 µM]
N#C[C@@H]1[C@@H](c2ccc(C3=CCCCC3)cc2)[C@@H](CO)N1C(=O)NC1CCCCC1,-11
Cc1nn(Cc2ccccc2)c(C)c1C(=O)OCC(=O)c1cc(C)n(CC(F)(F)F)c1C,11
C[C@H](CO)N1C[C@H](C)[C@H](CN(C)CC2CCCCC2)Oc2c(NC(=O)Nc3ccc4c(c3)OCO4)cccc2C1=O,-1
COc1ccc(S(=O)(=O)N2CC[C@H]3[C@H](CO)Nc4ccc(Br)cc4[C@H]32)cc1,2[25 µM]
O=C(COC(=O)c1ccccc1[N+](=O)[O-])NC(=O)c1ccccc1,-41
SMILES,CD40 NFkB inh
CCCNC(=O)N[C@H]1C=C[C@H](CC(=O)N2CCN(C)CC2)O[C@@H]1CO,5[25 µM]
C[C@@H]1CN([C@H](C)CO)C(=O)c2ccccc2-c2ccccc2CO[C@@H]1CN(C)Cc1ccc(Oc2ccccc2)cc1,41[25 µM]
COCC(=O)N1[C@H](C#N)[C@@H](c2ccccc2-c2cccc(F)c2)[C@H]1CO,-9[25 µM]
CN(C)C(=O)C[C@H]1C=C[C@H](NC(=O)c2ccc(F)cc2)[C@H](CO)O1,-4[25 µM]
COc1ccc(CN(C)C[C@@H]2Oc3ccc(NC(=O)Nc4c(C)noc4C)cc3C(=O)N([C@@H](C)CO)C[C@H]2C)cc1,-2[25 µM]
O=C(/C=C/Sc1ccccc1)c1ccccc1,-26
